# Measurements published in PubChem BioAssay AID1159580 (chemical genetic matrix, 2015).
# In all, about 5,500 compounds went through this assay and about 2,000 (36%) were called active. Roughly 18% stayed inconclusive and do not appear here. This is one part of the list. A number with no mark means an inactive call. No stated cut-off is given here; in the data, active means normalized growth mostly below about 0.91 (no sharp cut-off); inconclusive means no clear call, values can overlap the other calls; inactive means mostly above about 0.92.
# Test: chemical genetic growth profiling, strain panel (AID 1159580);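 further: tested at 20 µM; growth read once vehicle control cultures reached saturation at 30 °C; 1 = growth at the plate median or of vehicle wells; lower values mean less growth of the strain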
# Conditions: S. cerevisiae deletion strains, growth OD
# [1] = locus YAR019C, strain CDC15, active compounds read low
# [2] = locus YBL105C, strain PKC1, active compounds read low
# [3] = locus YBR135W, strain CKS1, active compounds read low
# [4] = locus YBR136W, strain MEC1, active compounds read low
# [5] = locus YBR160W, strain CDC28, active compounds read low
# [6] = locus YDL017W, strain CDC7, active compounds read low
# [7] = locus YDL028C, strain MPS1, active compounds read low
# [8] = locus YDL101C, strain DUN1, active compounds read low
# [9] = locus YDL108W, strain KIN28, active compounds read low
# [10] = locus YDL132W, strain cdc53, active compounds read low
# [11] = locus YDL214C, strain PRR2, active compounds read low
# [12] = locus YDR052C, strain DBF4, active compounds read low
# [13] = locus YDR054C, strain cdc34, active compounds read low
# [14] = locus YDR226W, strain ADK1, active compounds read low
# [15] = locus YDR477W, strain SNF1, active compounds read low
# [16] = locus YER123W, strain YCK3, active compounds read low
# [17] = locus YER133W, strain GLC7, active compounds read low
# [18] = locus YFL009W, strain cdc4, active compounds read low
# [19] = locus YFL029C, strain CAK1, active compounds read low
# [20] = locus YFR003C, strain YPI1, active compounds read low
# [21] = locus YFR019W, strain FAB1, active compounds read low
# [22] = locus YFR028C, strain CDC14, active compounds read low
# [23] = locus YGR040W, strain KSS1, active compounds read low
# [24] = locus YGR052W, strain FMP48, active compounds read low
# [25] = locus YGR092W, strain DBF2, active compounds read low
# [26] = locus YHR030C, strain SLT2, active compounds read low
# [27] = locus YHR079C, strain IRE1, active compounds read low
# [28] = locus YHR082C, strain KSP1, active compounds read low
# [29] = locus YHR205W, strain SCH9, active compounds read low
# [30] = locus YIL147C, strain SLN1, active compounds read low
# [31] = locus YJL095W, strain BCK1, active compounds read low
# [32] = locus YJL128C, strain PBS2, active compounds read low
# [33] = locus YJL157C, strain FAR1, active compounds read low
# [34] = locus YJR016C, strain ILV3, active compounds read low
# [35] = locus YJR066W, strain TOR1 (second series), active compounds read low
# [36] = locus YJR066W, strain TOR1, active compounds read low
# [37] = locus YKL048C, strain ELM1, active compounds read low
# [38] = locus YKL067W, strain YNK1, active compounds read low
# [39] = locus YKL101W, strain HSL1, active compounds read low
# [40] = locus YKL193C, strain SDS22, active compounds read low
# [41] = locus YKL203C, strain TOR2, active compounds read low
# [42] = locus YLR113W, strain HOG1, active compounds read low
# [43] = locus YLR133W, strain CKI1, active compounds read low
# [44] = locus YLR403W, strain SFP1, active compounds read low
# [45] = locus YML070W, strain DAK1, active compounds read low
# [46] = locus YMR001C, strain CDC5, active compounds read low
# [47] = locus YMR205C, strain PFK2 (second series), active compounds read low
# [48] = locus YMR277W, strain FCP1, active compounds read low
# [49] = locus YNL006W, strain LST8, active compounds read low
# [50] = locus YNL020C, strain ARK1, active compounds read low
# [51] = locus YNL161W, strain CBK1, active compounds read low
# [52] = locus YNL183C, strain NPR1, active compounds read low
# [53] = locus YNL207W, strain RIO2, active compounds read low
# [54] = locus YNL222W, strain SSU72, active compounds read low
# [55] = locus YNL307C, strain MCK1 (second series), active compounds read low
# [56] = locus YOL078W, strain AVO1, active compounds read low
# [57] = locus YOL136C, strain PFK27, active compounds read low
# [58] = locus YOR061W, strain CKA2, active compounds read low
# [59] = locus YOR119C, strain RIO1, active compounds read low
# [60] = locus YOR231W, strain MKK1, active compounds read low
# [61] = locus YOR329C, strain SCD5, active compounds read low
# [62] = locus YPL031C, strain PHO85, active compounds read low
# [63] = locus YPL153C, strain RAD53, active compounds read low
# [64] = locus YPL204W, strain HRR25, active compounds read low
# [65] = locus YPL209C, strain IPL1, active compounds read low
# [66] = locus YPL256C, strain CLN2, active compounds read low
# [67] = locus YPR025C, strain CCL1, active compounds read low
# [68] = locus YPR106W, strain ISR1, active compounds read low
# [69] = locus YPR111W, strain DBF20, active compounds read low
# [70] = strain NNK1, active compounds read low
# [71] = strain TSCII, active compounds read low
compound,measurement,setting,value
Nc1nc(Cl)nc2c1ncn2[C@@H]1O[C@H](COP(=O)(O)OP(=O)(O)OP(=O)(O)O)[C@H](O)C1O (stereo partly specified),normalized growth,"locus YAL013W, strain DEP1, active compounds read low",0.999
same,normalized growth,"locus YAL040C, strain CLN3, active compounds read low",0.995
same,normalized growth,"locus YCL061C, strain MRC1 (second series), active compounds read low",1
same,normalized growth,"locus YDR363W, strain ESC2, active compounds read low",1.01
same,normalized growth,"locus YER002W, strain NOP16, active compounds read low",0.99
same,normalized growth,"locus YGR078C, strain PAC10, active compounds read low",1.01
same,normalized growth,"locus YJR075W, strain HOC1, active compounds read low",1
same,normalized growth,"locus YMR307W, strain GAS1, active compounds read low",0.997
same,normalized growth,"locus YNL128W, strain TEP1, active compounds read low",1.01
same,normalized growth,"locus YNL175C, strain NOP13, active compounds read low",0.995
same,normalized growth,"locus YNL197C, strain WHI3, active compounds read low",1.02
same,normalized growth,"locus YNL224C, strain SQS1, active compounds read low",0.987
same,normalized growth,"locus YOR083W, strain WHI5 (second series), active compounds read low",1.01
CCCc1c(C(=O)NC2Cc3ccccc3C2)cnn1-c1ccccc1,normalized growth,[1],0.986
same,normalized growth,[2],0.99
same,normalized growth,[3],0.996
same,normalized growth,[4],0.99
same,normalized growth,[5],0.99
same,normalized growth,[6],0.999
same,normalized growth,[7],0.993
same,normalized growth,[8],0.993
same,normalized growth,[9],0.997
same,normalized growth,[10],0.99
same,normalized growth,[11],0.976
same,normalized growth,[12],0.998
same,normalized growth,[13],0.983
same,normalized growth,[14],0.991
same,normalized growth,[15],0.964
same,normalized growth,[16],0.979
same,normalized growth,[17],0.965
same,normalized growth,[18],0.986
same,normalized growth,[19],0.988
same,normalized growth,[20],0.995
same,normalized growth,[21],0.974
same,normalized growth,[22],0.986
same,normalized growth,[23],0.96
same,normalized growth,[24],1.05
same,normalized growth,[25],1.01
same,normalized growth,[26],0.97
same,normalized growth,[27],1
same,normalized growth,[28],1.04
same,normalized growth,[29],0.991
same,normalized growth,[30],0.994
same,normalized growth,[31],0.991
same,normalized growth,[32],0.979
same,normalized growth,[33],0.969
same,normalized growth,[34],0.98
same,normalized growth,[35],0.93
same,normalized growth,[36],0.986
same,normalized growth,[37],0.982
same,normalized growth,[38],0.991
same,normalized growth,[39],0.972
same,normalized growth,[40],0.988
same,normalized growth,[41],1.01
same,normalized growth,[42],0.951
same,normalized growth,[43],0.968
same,normalized growth,[44],0.956
same,normalized growth,[45],0.97
same,normalized growth,[46],0.987
same,normalized growth,[47],0.987
same,normalized growth,[48],0.989
same,normalized growth,[49],0.995
same,normalized growth,[50],0.984
same,normalized growth,[51],0.991
same,normalized growth,[52],0.998
same,normalized growth,[53],0.987
same,normalized growth,[54],0.992
same,normalized growth,[55],0.998
same,normalized growth,[56],0.985
same,normalized growth,[57],0.96
same,normalized growth,[58],0.977
same,normalized growth,[59],1.01
same,normalized growth,[60],0.934
same,normalized growth,[61],0.992
same,normalized growth,[62],0.98
same,normalized growth,[63],0.956
same,normalized growth,[64],0.963
same,normalized growth,[65],0.994
same,normalized growth,[66],0.921
same,normalized growth,[67],0.998
same,normalized growth,[68],0.98
same,normalized growth,[69],0.981
same,normalized growth,[70],0.986
same,normalized growth,[71],0.997
CCCc1c(C(=O)NNc2cccc(Cl)c2)cnn1-c1ccccc1,normalized growth,[1],0.984
same,normalized growth,[2],0.974
same,normalized growth,[3],0.987
same,normalized growth,[4],0.982
same,normalized growth,[5],0.976
same,normalized growth,[6],0.974
same,normalized growth,[7],0.995
same,normalized growth,[8],0.978
same,normalized growth,[9],0.988
same,normalized growth,[10],0.993
same,normalized growth,[11],0.944
same,normalized growth,[12],0.983
same,normalized growth,[13],0.986
same,normalized growth,[14],0.98
same,normalized growth,[15],0.954
same,normalized growth,[16],0.917
same,normalized growth,[17],0.957
same,normalized growth,[18],0.986
same,normalized growth,[19],0.98
same,normalized growth,[20],0.987
same,normalized growth,[21],0.937
same,normalized growth,[22],0.981
same,normalized growth,[23],0.925
same,normalized growth,[24],1
same,normalized growth,[25],0.957
same,normalized growth,[26],0.963
same,normalized growth,[27],0.963
same,normalized growth,[28],1
same,normalized growth,[29],0.933
same,normalized growth,[30],0.992
same,normalized growth,[31],0.968
same,normalized growth,[32],0.917
same,normalized growth,[33],0.937
same,normalized growth,[34],0.986
same,normalized growth,[35],0.911
same,normalized growth,[36],1.02
same,normalized growth,[37],0.968
same,normalized growth,[38],0.947
same,normalized growth,[39],0.924
same,normalized growth,[40],0.988
same,normalized growth,[41],0.987
same,normalized growth,[42],0.864
same,normalized growth,[43],0.936
same,normalized growth,[44],0.917
same,normalized growth,[45],0.927
same,normalized growth,[46],0.979
same,normalized growth,[47],0.948
same,normalized growth,[48],0.987
same,normalized growth,[49],0.996
same,normalized growth,[50],0.927
same,normalized growth,[51],0.983
same,normalized growth,[52],0.98
same,normalized growth,[53],0.983
same,normalized growth,[54],0.976
same,normalized growth,[55],0.935
same,normalized growth,[56],0.985
same,normalized growth,[57],0.897
same,normalized growth,[58],0.963
same,normalized growth,[59],1.01
same,normalized growth,[60],0.898
same,normalized growth,[61],0.981
same,normalized growth,[62],0.963
same,normalized growth,[63],0.94
same,normalized growth,[64],0.924
same,normalized growth,[65],0.973
same,normalized growth,[66],0.892
same,normalized growth,[67],0.982
same,normalized growth,[68],0.959
same,normalized growth,[69],0.965
same,normalized growth,[70],0.971
same,normalized growth,[71],0.988
CCCc1c(C(=O)Sc2ccccn2)cnn1-c1ccc(Cl)cc1,normalized growth,[1],0.957
same,normalized growth,[2],0.962
same,normalized growth,[3],0.957
same,normalized growth,[4],0.964
same,normalized growth,[5],0.944
same,normalized growth,[6],0.963
same,normalized growth,[7],0.966
same,normalized growth,[8],0.964
same,normalized growth,[9],0.955
same,normalized growth,[10],0.95
same,normalized growth,[11],0.861
same,normalized growth,[12],0.962
same,normalized growth,[13],0.948
same,normalized growth,[14],0.959
same,normalized growth,[15],0.876
same,normalized growth,[16],0.847
same,normalized growth,[17],0.878
same,normalized growth,[18],0.957
same,normalized growth,[19],0.948
same,normalized growth,[20],0.955
same,normalized growth,[21],0.908
same,normalized growth,[22],0.955
same,normalized growth,[23],0.845
same,normalized growth,[24],0.919
same,normalized growth,[25],0.879
same,normalized growth,[26],0.933
same,normalized growth,[27],0.931
same,normalized growth,[28],0.907
same,normalized growth,[29],0.93
same,normalized growth,[30],0.967
same,normalized growth,[31],0.951
same,normalized growth,[32],0.932
same,normalized growth,[33],0.849
same,normalized growth,[34],0.955
same,normalized growth,[35],0.822
same,normalized growth,[36],0.87
same,normalized growth,[37],0.911
same,normalized growth,[38],0.885
same,normalized growth,[39],0.912
same,normalized growth,[40],0.961
same,normalized growth,[41],0.942
same,normalized growth,[42],0.804 (active)
same,normalized growth,[43],0.912
same,normalized growth,[44],0.861
same,normalized growth,[45],0.869
same,normalized growth,[46],0.953
same,normalized growth,[47],0.932
same,normalized growth,[48],0.964
same,normalized growth,[49],0.98
same,normalized growth,[50],0.911
same,normalized growth,[51],0.955
same,normalized growth,[52],0.881
same,normalized growth,[53],0.955
same,normalized growth,[54],0.957
same,normalized growth,[55],0.912
same,normalized growth,[56],0.957
same,normalized growth,[57],0.878
same,normalized growth,[58],0.898
same,normalized growth,[59],0.947
same,normalized growth,[60],0.897
same,normalized growth,[61],0.957
same,normalized growth,[62],0.903
same,normalized growth,[63],0.899
same,normalized growth,[64],0.895
same,normalized growth,[65],0.952
same,normalized growth,[66],0.755 (active)
same,normalized growth,[67],0.954
same,normalized growth,[68],0.95
same,normalized growth,[69],0.937
same,normalized growth,[70],0.961
same,normalized growth,[71],0.955
